Laboratory results from publication PMC7862700, “An all-to-all approach to the identification of sequence-specific readers for epigenetic DNA modifications on cytosine”.

What was measured:
Test in all cases: DAPPL (digital affinity profiling via proximity ligation, sequencing); 10 mM Tris-HCl pH 7.5, 50 mM NaCl, 1 mM DTT, 4% glycerol, room temperature, 30 min; GST-TFs on glutathione beads, 16-mer random dsDNA library, 0.1% formaldehyde crosslink after washing; high values mean tight binding
Details in all cases: protein: recombinant; tags: N-terminal GST; dsDNA, one strand shown
ERF = target: T1, ERF (Homo sapiens, UniProt P50548 1-548)
T1 sequence: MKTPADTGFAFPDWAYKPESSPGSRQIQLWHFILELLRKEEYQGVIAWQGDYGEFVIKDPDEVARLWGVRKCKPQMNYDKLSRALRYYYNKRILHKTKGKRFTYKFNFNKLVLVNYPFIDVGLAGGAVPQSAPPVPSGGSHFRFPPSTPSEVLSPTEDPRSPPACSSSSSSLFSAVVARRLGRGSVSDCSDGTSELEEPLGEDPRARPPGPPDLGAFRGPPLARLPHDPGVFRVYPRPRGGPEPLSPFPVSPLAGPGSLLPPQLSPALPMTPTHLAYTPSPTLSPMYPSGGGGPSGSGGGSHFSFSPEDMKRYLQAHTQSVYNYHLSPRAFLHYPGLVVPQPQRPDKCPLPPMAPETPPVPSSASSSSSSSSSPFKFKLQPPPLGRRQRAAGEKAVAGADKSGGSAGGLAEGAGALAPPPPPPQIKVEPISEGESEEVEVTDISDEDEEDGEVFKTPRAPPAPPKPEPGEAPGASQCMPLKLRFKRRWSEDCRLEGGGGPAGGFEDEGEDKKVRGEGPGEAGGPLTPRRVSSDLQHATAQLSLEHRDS
Procedure, shortened: (§1)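 Each value of binding signal is a hexamer's read frequency for a factor divided by the same hexamer's frequency in the tag-only sample. Barcoded, bead-captured GST fusions of human transcription factors made in yeast were pooled with that sample and incubated with 200 nmole of a random double-stranded 16-mer DNA library in Tris/NaCl/DTT/glycerol buffer at room temperature for 30 min. Washing, 0.1% formaldehyde crosslinking, proximity ligation, PCR and Illumina NextSeq500 sequencing followed.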

ETV3L = target: T2, ETV3L (Homo sapiens, UniProt Q6ZN32 1-361)
T2 sequence: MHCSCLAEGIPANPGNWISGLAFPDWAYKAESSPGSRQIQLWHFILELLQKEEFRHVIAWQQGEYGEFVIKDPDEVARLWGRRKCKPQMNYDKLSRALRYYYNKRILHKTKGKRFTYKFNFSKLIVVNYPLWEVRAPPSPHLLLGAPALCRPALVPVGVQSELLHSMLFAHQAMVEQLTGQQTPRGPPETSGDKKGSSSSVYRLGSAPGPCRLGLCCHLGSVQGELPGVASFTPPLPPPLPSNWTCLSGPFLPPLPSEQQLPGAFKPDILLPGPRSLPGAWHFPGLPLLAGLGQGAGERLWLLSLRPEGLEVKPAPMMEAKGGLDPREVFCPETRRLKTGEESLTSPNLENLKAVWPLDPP
Procedure, shortened: as §1

ETS2 = target: T3, ETS2 (Homo sapiens, UniProt P15036 1-469)
T3 sequence: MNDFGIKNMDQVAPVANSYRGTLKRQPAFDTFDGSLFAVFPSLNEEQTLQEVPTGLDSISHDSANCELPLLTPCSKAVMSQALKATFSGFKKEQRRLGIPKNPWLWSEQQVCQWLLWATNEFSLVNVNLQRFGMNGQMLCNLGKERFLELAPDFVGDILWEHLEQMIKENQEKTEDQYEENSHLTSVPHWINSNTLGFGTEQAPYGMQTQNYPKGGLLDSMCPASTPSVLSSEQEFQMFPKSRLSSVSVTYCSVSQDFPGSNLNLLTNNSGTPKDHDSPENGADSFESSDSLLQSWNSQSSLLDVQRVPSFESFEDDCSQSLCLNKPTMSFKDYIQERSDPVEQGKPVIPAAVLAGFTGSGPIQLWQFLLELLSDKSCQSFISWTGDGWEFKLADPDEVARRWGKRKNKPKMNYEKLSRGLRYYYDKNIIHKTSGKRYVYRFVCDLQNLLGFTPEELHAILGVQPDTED
Procedure, shortened: as §1

SPDEF = target: T4, SPDEF (Homo sapiens, UniProt O95238 1-335)
T4 sequence: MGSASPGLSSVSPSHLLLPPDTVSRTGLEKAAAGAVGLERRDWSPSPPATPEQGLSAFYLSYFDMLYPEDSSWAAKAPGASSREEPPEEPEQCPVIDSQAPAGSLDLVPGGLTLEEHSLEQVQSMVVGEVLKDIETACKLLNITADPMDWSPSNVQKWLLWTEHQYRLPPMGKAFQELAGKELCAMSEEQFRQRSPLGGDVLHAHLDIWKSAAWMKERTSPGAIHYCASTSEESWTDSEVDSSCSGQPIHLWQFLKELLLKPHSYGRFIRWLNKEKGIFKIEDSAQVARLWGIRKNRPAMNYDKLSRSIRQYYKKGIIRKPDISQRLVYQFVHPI
Procedure, shortened: as §1

ETV7 = target: T5, ETV7 (Homo sapiens, UniProt Q9Y603 1-341)
T5 sequence: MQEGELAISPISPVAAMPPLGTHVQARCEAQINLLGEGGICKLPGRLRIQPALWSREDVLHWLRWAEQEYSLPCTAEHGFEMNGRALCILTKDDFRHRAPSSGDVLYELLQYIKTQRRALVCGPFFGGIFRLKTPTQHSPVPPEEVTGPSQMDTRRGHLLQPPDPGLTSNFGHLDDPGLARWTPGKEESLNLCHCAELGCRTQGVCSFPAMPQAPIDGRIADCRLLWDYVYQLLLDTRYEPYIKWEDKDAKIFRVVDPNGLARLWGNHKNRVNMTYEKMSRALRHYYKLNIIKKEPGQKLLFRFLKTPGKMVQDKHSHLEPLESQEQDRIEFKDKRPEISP
Procedure, shortened: as §1

ELF5 = target: T6, ELF5 (Homo sapiens, UniProt Q9UKW6-2 1-255)
T6 sequence: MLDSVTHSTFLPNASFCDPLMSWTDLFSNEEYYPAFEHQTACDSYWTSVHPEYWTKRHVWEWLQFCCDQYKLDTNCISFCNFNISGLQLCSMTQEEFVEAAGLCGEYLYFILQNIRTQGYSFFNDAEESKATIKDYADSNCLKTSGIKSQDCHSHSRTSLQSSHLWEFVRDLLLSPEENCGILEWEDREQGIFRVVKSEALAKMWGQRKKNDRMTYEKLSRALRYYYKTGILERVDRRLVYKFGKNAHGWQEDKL
Procedure, shortened: as §1

ETV3 = target: T7, ETV3 (Homo sapiens, UniProt P41162-2 1-143)
T7 sequence: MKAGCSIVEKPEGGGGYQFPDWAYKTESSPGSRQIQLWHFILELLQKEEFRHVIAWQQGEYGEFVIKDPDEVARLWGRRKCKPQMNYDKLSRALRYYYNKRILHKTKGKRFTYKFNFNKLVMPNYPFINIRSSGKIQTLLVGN
Procedure, shortened: as §1

ETV6 = ETV6 (Homo sapiens, UniProt P41212 1-452)
Procedure, shortened: as §1

Sequence of ETV6 (P41212 whole entry): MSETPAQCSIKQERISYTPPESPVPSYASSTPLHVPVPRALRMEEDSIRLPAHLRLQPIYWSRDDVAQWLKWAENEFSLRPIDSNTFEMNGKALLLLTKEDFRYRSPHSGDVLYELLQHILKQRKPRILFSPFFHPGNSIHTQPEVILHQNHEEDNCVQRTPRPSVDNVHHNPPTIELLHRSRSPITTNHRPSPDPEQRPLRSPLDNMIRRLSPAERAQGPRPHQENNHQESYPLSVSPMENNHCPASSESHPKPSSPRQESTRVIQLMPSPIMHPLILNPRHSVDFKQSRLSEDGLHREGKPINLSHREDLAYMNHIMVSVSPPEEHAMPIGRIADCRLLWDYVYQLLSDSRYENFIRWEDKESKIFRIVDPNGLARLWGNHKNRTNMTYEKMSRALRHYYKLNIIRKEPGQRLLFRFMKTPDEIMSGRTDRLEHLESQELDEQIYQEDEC

Sequence	binding signal (ERF)	binding signal (ETV3L)	binding signal (ETS2)	binding signal (SPDEF)	binding signal (ETV7)	binding signal (ELF5)	binding signal (ETV3)	binding signal (ETV6)
CTCCGT	1.07 fold enrichment (6-mer frequency, TF over GST control)	1.19 fold enrichment (6-mer frequency, TF over GST control)	1.22 fold enrichment (6-mer frequency, TF over GST control)	1.05 fold enrichment (6-mer frequency, TF over GST control)	1.33 fold enrichment (6-mer frequency, TF over GST control)	1.14 fold enrichment (6-mer frequency, TF over GST control)	1.22 fold enrichment (6-mer frequency, TF over GST control)	1.16 fold enrichment (6-mer frequency, TF over GST control)
ACTCCT	1.45 fold enrichment (6-mer frequency, TF over GST control)	1.54 fold enrichment (6-mer frequency, TF over GST control)	1.52 fold enrichment (6-mer frequency, TF over GST control)	1.42 fold enrichment (6-mer frequency, TF over GST control)	1.52 fold enrichment (6-mer frequency, TF over GST control)	1.42 fold enrichment (6-mer frequency, TF over GST control)	1.43 fold enrichment (6-mer frequency, TF over GST control)	1.42 fold enrichment (6-mer frequency, TF over GST control)
TGGCAC	1.21 fold enrichment (6-mer frequency, TF over GST control)	1.2 fold enrichment (6-mer frequency, TF over GST control)	1.14 fold enrichment (6-mer frequency, TF over GST control)	1.12 fold enrichment (6-mer frequency, TF over GST control)	1.18 fold enrichment (6-mer frequency, TF over GST control)	1.05 fold enrichment (6-mer frequency, TF over GST control)	1.19 fold enrichment (6-mer frequency, TF over GST control)	1.16 fold enrichment (6-mer frequency, TF over GST control)
CTCATC	1.44 fold enrichment (6-mer frequency, TF over GST control)	1.5 fold enrichment (6-mer frequency, TF over GST control)	1.32 fold enrichment (6-mer frequency, TF over GST control)	1.39 fold enrichment (6-mer frequency, TF over GST control)	1.23 fold enrichment (6-mer frequency, TF over GST control)	1.44 fold enrichment (6-mer frequency, TF over GST control)	1.48 fold enrichment (6-mer frequency, TF over GST control)	1.37 fold enrichment (6-mer frequency, TF over GST control)
CGACAC	1.08 fold enrichment (6-mer frequency, TF over GST control)	1.21 fold enrichment (6-mer frequency, TF over GST control)	1.19 fold enrichment (6-mer frequency, TF over GST control)	1.15 fold enrichment (6-mer frequency, TF over GST control)	1.16 fold enrichment (6-mer frequency, TF over GST control)	1.19 fold enrichment (6-mer frequency, TF over GST control)	1.2 fold enrichment (6-mer frequency, TF over GST control)	1.28 fold enrichment (6-mer frequency, TF over GST control)
CAAACT	1.23 fold enrichment (6-mer frequency, TF over GST control)	1.14 fold enrichment (6-mer frequency, TF over GST control)	1.21 fold enrichment (6-mer frequency, TF over GST control)	1.16 fold enrichment (6-mer frequency, TF over GST control)	1.15 fold enrichment (6-mer frequency, TF over GST control)	1.18 fold enrichment (6-mer frequency, TF over GST control)	1.13 fold enrichment (6-mer frequency, TF over GST control)	1.21 fold enrichment (6-mer frequency, TF over GST control)
AAGCTT	1.29 fold enrichment (6-mer frequency, TF over GST control)	1.31 fold enrichment (6-mer frequency, TF over GST control)	1.19 fold enrichment (6-mer frequency, TF over GST control)	1.14 fold enrichment (6-mer frequency, TF over GST control)	1.38 fold enrichment (6-mer frequency, TF over GST control)	1.31 fold enrichment (6-mer frequency, TF over GST control)	1.2 fold enrichment (6-mer frequency, TF over GST control)	1.3 fold enrichment (6-mer frequency, TF over GST control)
